Measured values from PubChem BioAssay AID720541 (National Center for Advancing Translational Sciences (NCATS), 2013).
The campaign covered roughly 1,300 compounds. About 420 (32%) were called active. About 32% were inconclusive and are not listed. Calls come from the whole dose curve; as a rule, active = well fitted inhibition curve with a large enough effect; inconclusive = small, poorly fitted or top-dose-only effect; inactive = no such curve, though single readings can be large or run the other way. The list shows a part of the results. A call without a number means that no potency is given here.
Note: nearly all actives have a fitted effect of over 65% in size.
Potency is the fitted concentration of half-maximal effect.

What follows are molecules tested against C-terminal-binding protein 1 (Homo sapiens) (UniProt Q13363) (assay: qHTS for Inhibitors of the Phosphatase Activity of Eya2: Carboxyl-terminal binding protein (CtBP) Counterscreen for Cherry-picked Compounds). Settings: purified protein-protein binding, AlphaScreen, 3 h; series mostly up to 46.1 µM.
Procedure, shortened: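 AlphaScreen using 25 nM GST-E1A with 25 nM CtBP-6xHIS; compounds at 2.5 nM–46 uM final, 2 h at room temperature, then donor/acceptor beads (20 ug/mL) for 1 h in the dark. Signal normalized to E1A peptide inhibitor (maximum inhibition) and DMSO.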
With O=C(Cn1c(S(=O)(=O)Cc2ccccc2)nc2ccccc21)N1CCCCC1 the Potency was “inactive”. With Clc1ccc(-c2ccc(CNCc3ccccn3)o2)cc1 the Potency was 12 µM (active). In the case of O=[N+]([O-])c1ccccc1/C=C\C=N\N1CCN(c2ccccc2)CC1, the Potency was “inactive”. With CC1=CC(=O)Nc2ncccc2O1 the Potency was 15.1 µM (active). Cc1ccc(-c2n[nH]c(=O)c3ccccc23)cc1S(=O)(=O)Nc1ccccc1 was tested, and the Potency was “inactive”. COc1ccc([C@H]2CC(=O)C=C(c3ccnc4ccc(Cl)cc34)C2)cc1 was tested, and the Potency was “inactive”. For O=C(NCc1ccco1)C1CC2CCC1C2 (configuration not stated), the Potency was “inactive”. In the case of O=C(O)c1cccc(Nc2nc(-c3ccccc3)nc3ccccc23)c1, the Potency was 12 µM (active). For COc1ccc(-n2c(CN3CCN(c4ccccc4OC)CC3)nc3ccc([N+](=O)[O-])cc3c2=O)c(OC)c1, the Potency was “inactive”. With O=C(Nc1cccc(O)c1)c1cccc(C(=O)Nc2cccc(O)c2)c1 the Potency was 8.49 µM (active). Cc1cc(/C=C2\C(=N)N3N=C(CC(=O)N4CCOCC4)SC3=NC2=O)c(C)n1Cc1ccccc1 was tested, and the Potency was “inactive”. CCOc1ccccc1O[C@H](c1ccccc1)[C@H]1CNCCO1 was tested, and the Potency was “inactive”. O=C(/C=C/c1ccccc1)Oc1cccc2cccnc12 was tested, and the Potency was 2.39 µM (active). For Cn1c(=O)c2[nH]c(COc3ccccc3)nc2n(C)c1=O, the Potency was “inactive”. Cc1cc(Nc2ccccc2C(=O)O)n(-c2cccc(Cl)c2)n1 was tested, and the Potency was 7.57 µM (active). With COc1cc2c(cc1OC)-c1cc(Nc3ccc(F)cc3)nc(=O)n1CC2 the Potency was 2.39 µM (active). In the case of O=c1[nH]c(SCCOc2ccccc2F)nc2ccccc12, the Potency was “inactive”. CCC(=O)NC(c1ccc(OC)c(OC)c1)c1cc(Cl)c2cccnc2c1O (configuration not stated) was tested, and the Potency was 1.69 µM (active). For O=C(CSc1ccc(-c2ccccn2)nn1)N1CCCC1, the Potency was 8.49 µM (active). For CCC(=O)c1cn(CC(=O)Nc2c(C)cccc2C)c2ccccc12, the Potency was “inactive”. With Cc1cnc(C(=O)Nc2ccccc2-c2ccc(C)o2)cn1 the Potency was “inactive”. In the case of Cc1ccc(SCc2nc(N)nc(Nc3ccccc3C)n2)cc1C, the Potency was “inactive”. In the case of CN1/C(=C\C(=S)NC(=O)c2ccccc2Cl)C(C)(C)c2ccccc21, the Potency was 15.1 µM (active). For CC1CCN(C(=O)Nc2ccc3nc(-c4ccco4)c(-c4ccco4)nc3c2)CC1, the Potency was 15.1 µM (active). For Cn1nnnc1SCC(=O)Nc1ccc2c(c1)OCO2, the Potency was “inactive”. CCOC(=O)c1sc(NC(=O)CSc2nc(O)c(Cc3ccccc3)c(=O)[nH]2)nc1C was tested, and the Potency was 16.9 µM (active). Cn1nc([N+](=O)[O-])nc1Sc1cccc2cccnc12 was tested, and the Potency was 2.69 µM (active). Cc1ccc(C2CC(c3ccc(Br)cc3)=NN2C(=O)CSC2=NN3CCCC(=O)N=C3S2)cc1 (configuration not stated) was tested, and the Potency was “inactive”. In the case of COC(=O)c1ccc(CSc2ccc3nnc(-c4ccccn4)n3n2)o1, the Potency was 7.57 µM (active). In the case of C=CCn1cccc(C(=O)Nc2ccc(N(C)C)cc2)c1=O, the Potency was “inactive”. COc1cccc(C2c3[nH]c4ccccc4c3CCN2Cc2cnn(C)c2)c1 (configuration not stated) was tested, and the Potency was “inactive”. With COc1ccc(C2NC(C(=O)O)Cc3c2[nH]c2ccccc32)cc1CN1CCN(c2ccc(F)cc2)CC1 (configuration not stated) the Potency was “inactive”. With O=C(Cc1ccccc1F)Nc1cccc(S(=O)(=O)N2CCCCC2)c1 the Potency was “inactive”. For Cc1cc(C(=O)COC(=O)c2ccc(O)cc2)c(C)n1CCc1ccc(F)cc1, the Potency was “inactive”. c1ccc2c(c1)nc(Nc1ccc(N3CCCCC3)cc1)c1nncn12 was tested, and the Potency was 15.1 µM (active). With CCCCC(=O)NC(c1ccco1)c1cc(Cl)c2cccnc2c1O (configuration not stated) the Potency was 4.78 µM (active). CCN(Cc1cccc(S(=O)(=O)O)c1)c1ccc(C(=C2C=CC(=[N+](CC)Cc3cccc(S(=O)(=O)O)c3)C=C2)c2ccc(O)cc2S(=O)(=O)O)cc1 was tested, and the Potency was 12 µM (active). For Cc1ccccc1OCCn1cc(C(=S)N2CCN(C)CC2)c2ccccc21, the Potency was 15.1 µM (active). In the case of CC(NC(=O)c1cc2c(s1)CS(=O)(=O)C2)c1ccccc1 (configuration not stated), the Potency was “inactive”. COc1ccc(C(=O)Nc2nc(-c3ccccn3)cs2)cc1S(=O)(=O)N1CCOCC1 was tested, and the Potency was 1.51 µM (active). For O=C(CSc1ccc(-c2ccccn2)nn1)Nc1cccc(F)c1, the Potency was “inactive”. For COc1ccc(NC(=O)c2ccc(COc3ccccc3)o2)c(OC)c1, the Potency was “inactive”. With COc1ccc(CCn2c(=N)c(C(=O)NCC3CCCO3)cc3c(=O)n4ccccc4nc32)cc1 (configuration not stated) the Potency was 12 µM (active). With FC(F)(F)c1ccc(CN2C[C@@H]3C(c4ccc(Cl)nc4)C4(c5cccnc5)CC3(C4)[C@H]2c2ccccc2)cc1 (some centres not stated) the Potency was “inactive”. With O=C(N[C@@H]1CC[C@H](CCn2cc(-c3ccccn3)nn2)O[C@@H]1CO)c1ccncc1 the Potency was 12 µM (active). With CCOc1ccc(S(=O)(=O)NCc2ccc(C)cc2)c2cccnc12 the Potency was “inactive”. For O=C(Nc1ccc(S(=O)(=O)Nc2cnc3ccccc3n2)cc1)c1ccc(Cl)c([N+](=O)[O-])c1, the Potency was 2.13 µM (active). For Cc1c(C(=O)O)cccc1-c1ccc(/C=C2\SC(=O)NC2=O)o1, the Potency was “inactive”. In the case of COc1ccc(Cc2nc3c4c(ncn3n2)Oc2ccc3ccccc3c2C4c2ccc(OC)c(OC)c2)cc1 (configuration not stated), the Potency was “inactive”. With O=C(Oc1ccc(-c2nnco2)cc1)c1ccco1 the Potency was “inactive”. O=C(O)c1ccc2c(c1)C(=O)N(c1ccc(/C=C/C(=O)c3ccccc3)cc1)C2=O was tested, and the Potency was “inactive”. Cc1ccc(NC(=O)c2ccc3c(c2)OCO3)cc1S(=O)(=O)N1CCOCC1 was tested, and the Potency was 8.49 µM (active). For C[N+](C)(CCCCCI)c1ccc(/C=C/c2nc3ccccc3s2)cc1, the Potency was 12 µM (active). In the case of S=C(NCCCc1cnc[nH]1)NCCCN(Cc1ccc(Cl)cc1)c1ccc(-c2ccccc2)cn1, the Potency was 15.1 µM (active). CC(C)Nc1nnc(SCC(=O)Nc2ccc3c(c2)C(=O)c2ccccc2C3=O)s1 was tested, and the Potency was 5.36 µM (active). In the case of Cc1sc(NC(=O)C2=COCCO2)c(C(N)=O)c1C, the Potency was “inactive”. O=[N+]([O-])c1ccc([N+](=O)[O-])c(Nc2ccc(N3CCOCC3)cc2)c1 was tested, and the Potency was “inactive”. CCOC(=O)c1cc(-c2ccc(N3CCOCC3)cc2)nn1-c1ccccc1C(=O)O was tested, and the Potency was “inactive”. CC1(C)CC(=O)c2c(oc3ccc(NS(=O)(=O)c4cccc5cccnc45)cc23)C1 was tested, and the Potency was “inactive”. Cc1[nH]c2ccc(C(=O)OC(C)C(=O)N(C)c3ccccc3)cc2c1C (configuration not stated) was tested, and the Potency was “inactive”. For Cc1cc(C(=O)O)ccc1-n1c(C)cc(C=C2C(=O)c3ccccc3C2=O)c1C, the Potency was “inactive”. In the case of O=c1cc(-c2ccccc2Cl)oc2c(NS(=O)(=O)c3ccccc3OC(F)(F)F)ccc(O)c12, the Potency was “inactive”. With CCOC(=O)c1[nH]c2ccc(C(=O)OC)cc2c1C(=O)OCC the Potency was 10.7 µM (active). With Cc1nnc2sc(SCC(=O)Nc3ccc(Br)cc3)nn2c1=O the Potency was 2.13 µM (active). With O=C(O)CCc1c2ccc(=O)c(O)c-2oc2c(O)c(O)ccc12 the Potency was 16.9 µM (active). With CN(C)c1ccc(N=Nc2ccnc3ccccc23)cc1 the Potency was 2.13 µM (active). In the case of Cc1cc(C)n2nc(C(=O)NC3CCCc4ccccc43)nc2n1 (configuration not stated), the Potency was “inactive”. O=C(CCn1c(=O)oc2ccccc21)NCc1ccc2c(c1)OCO2 was tested, and the Potency was “inactive”. With CC1=C/C(=C\c2ccc(N(C)C)cc2)c2ccccc21 the Potency was 7.57 µM (active). With COc1ccccc1CNC(=O)CCCc1cn(C)c2ccccc12 the Potency was “inactive”. In the case of Cc1cc(C(=O)c2ccccc2)cc(C)c1O, the Potency was “inactive”. For CN(C)c1ccc(C(=C2C=CC(=[N+](C)C)C=C2)c2ccc(N(C)C)cc2)cc1, the Potency was 3.79 µM (active). CCc1ccc(N=C2NC(=O)/C(=C/c3cc(OC)c(O)c(OC)c3)S2)cc1 was tested, and the Potency was 19 µM (active). Cc1ccc(Nc2nc(NCCO)nc3c2cnn3C)cc1Cl was tested, and the Potency was 7.57 µM (active). For Fc1ccc(-c2ccc(CNCc3ccccn3)o2)cc1, the Potency was 15.1 µM (active). CCOC(=O)/C(C#N)=C/c1ccc(OC(=O)c2ccccn2)cc1 was tested, and the Potency was 7.57 µM (active). For COc1ccc(-n2c(SCC(=O)Nc3cc(C(=O)O)ccc3C)nc3ccccc3c2=O)cc1Cl, the Potency was 8.49 µM (active). CCCC(=O)Nc1ccc(NC(=S)NC(=O)c2cccs2)cc1 was tested, and the Potency was “inactive”. With CCCc1ccc(C#N)c(SC2CC(=O)N(c3ccc(OC)cc3)C2=O)n1 (configuration not stated) the Potency was “inactive”. For O=C(Oc1ccc2ccc(=O)oc2c1)c1cccs1, the Potency was “inactive”. Cc1cc(OC(=O)c2ccc(Cl)cc2)cc(=O)n1C was tested, and the Potency was “inactive”. With CC(C)N=c1cc2n(-c3ccc(Cl)cc3)c3ccccc3nc-2cc1Nc1ccc(Cl)cc1 the Potency was 3.38 µM (active). CCOC(=O)C(C)Sc1nc(-c2ccccn2)ncc1OC (configuration not stated) was tested, and the Potency was 2.39 µM (active). In the case of CN(C)C1=C2C=CC=CC2/C(=C2/C=Cc3ccccc32)C=C1 (configuration not stated), the Potency was 15.1 µM (active). In the case of Cc1cccc(NC2=C(NCCO)C(=O)c3ccccc3C2=O)c1, the Potency was 12 µM (active). In the case of COc1ccc(C(=O)Nc2ccc3nc(C)sc3c2)cc1S(=O)(=O)N1CCOCC1, the Potency was 21.3 µM (active). With Nn1c(SCC(=O)Nc2ccc3c(c2)OCCO3)nnc1-c1ccccn1 the Potency was 15.1 µM (active). In the case of COc1ccc(C(CCNCc2ccc(N(C)C)cc2)C(C)C)cc1 (configuration not stated), the Potency was 12 µM (active). In the case of Cc1cc(C)c2nc(SCC(=O)N(C)C3CCS(=O)(=O)C3)cc(C)c2c1 (configuration not stated), the Potency was “inactive”. With CCOc1ccc2nc(N3CCCC(C(=O)N4CCN(CC)CC4)C3)sc2c1 (configuration not stated) the Potency was “inactive”. In the case of COc1cccc(C(=O)Nc2cccc(-c3ccc4nncn4n3)c2)c1OC, the Potency was 13.5 µM (active). In the case of CNc1nc(-c2ccc3c(c2)CCN3C(=O)c2cccc(F)c2)cs1, the Potency was “inactive”. For CCC(=O)Nc1ccc(-c2nnc(SCc3ccccc3)n2C)cc1, the Potency was “inactive”. In the case of CCOc1ccc(NC(=O)C2CC(=O)N(CCc3ccc(OC)c(OC)c3)C2)cc1OCC (configuration not stated), the Potency was 19 µM (active). Oc1[nH]c2ccccc2c1N=Nc1nc2ccccc2s1 was tested, and the Potency was “inactive”. For COc1cc(OC)c(OC)cc1/C=C1\CC(C)C/C(=C\c2cc(OC)c(OC)cc2OC)C1=O (configuration not stated), the Potency was “inactive”. Cc1cc(C)c(C#N)c(Sc2nnnn2-c2ccccc2)n1 was tested, and the Potency was “inactive”.
